Screening data: PubChem BioAssay, The Scripps Research Institute Molecular Screening Center
Most compounds without a hit are left out; they make up all but 3.5% or so of the library.
MITF inh: MITF inhibitors, primary screen, biochemical, AlphaScreen, human. Microphthalmia-associated transcription factor (Homo sapiens), O75030. AlphaScreen MITF homodimerization, bead proximity signal. inhibition, % at 2.6 µM. 650,000 tested, 0.91% active; in the data active = inhibition above about 50%
Target sequence (O75030 whole entry, looked up): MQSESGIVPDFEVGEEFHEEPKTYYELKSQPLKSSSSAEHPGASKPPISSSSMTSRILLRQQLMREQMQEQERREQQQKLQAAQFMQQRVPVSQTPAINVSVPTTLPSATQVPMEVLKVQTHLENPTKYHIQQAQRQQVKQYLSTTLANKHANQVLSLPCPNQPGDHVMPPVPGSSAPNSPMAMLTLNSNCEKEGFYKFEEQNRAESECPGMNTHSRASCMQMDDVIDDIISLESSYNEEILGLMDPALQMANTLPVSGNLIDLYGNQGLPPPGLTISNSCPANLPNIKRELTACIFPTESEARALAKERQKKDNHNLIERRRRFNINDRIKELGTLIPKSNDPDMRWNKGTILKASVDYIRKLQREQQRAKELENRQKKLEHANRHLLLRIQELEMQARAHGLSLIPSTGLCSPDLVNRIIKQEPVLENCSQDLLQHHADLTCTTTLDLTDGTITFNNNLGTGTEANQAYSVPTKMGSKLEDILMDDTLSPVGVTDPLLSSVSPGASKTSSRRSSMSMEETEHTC
GPR151 ag: activators of human GPR151, primary screen, cell-based, PathHunter beta-arrestin, luminescence; 650,000 tested, 1% active; PathHunter beta-arrestin GPR151 cells; activation, % at 11.2 µM; AID 1508602, 2020; in the data active = activation above about 4.9%
FBW7 act: FBW7 E3 ligase activators, primary screen, biochemical, AlphaScreen, human; AlphaScreen FBW7–phospho-cyclin E peptide binding, activator screen; normalized activity (activation), % at 26.1 µM; 650,000 tested, 0.13% active; AID 1259310, 2017; in the data active = normalized activity above about 1.9%;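 also: purified mutant Fbw7 with reduced substrate affinity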
TEAD-YAP inh: TEAD-YAP interaction inhibition, primary screen, TEAD-YAP interaction inhibitor project, luminescence, HEK-TIYL cells | TEAD-Gal4/YAP UAS-luciferase luminescence | inhibition, % at 9.12 µM | 640,000 tested, 1.4% active | AID 1259422, 2018; in the data active = inhibition above about 32%
GPR151 conf act: GPR151 activators, triplicate retest, confirmation, cell-based, PathHunter beta-arrestin, luminescence | shares compounds with GPR151 ag | GPR151 PathHunter beta-arrestin cells, 90 min; % of EA-reagent control over plate median | activation, % at 11.2 µM | 6,700 tested, under 10 active | AID 1508609, 2020;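 active = mean percent activation across replicates above the confirmation screen cutoff of 4.91%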
GPR119 ag: GPR119 activators in beta-arrestin cells, counter-screen for GPR151 activator project, cell-based, PathHunter beta-arrestin, luminescence, triplicate; 6,700 tested, 0.3% active; activation, % at 11.2 µM; 90 min; 0 = compound-well median, 100 = enzyme-acceptor control; shares compounds with GPR151 ag;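 active = mean percent activation in the counterscreen above 29.09%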;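 also: counterscreen on off-target GPR119 to flag nonselective hits from the GPR151 activator screen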
Hits are given with their value; 0 = inactive; - = no result given; ! = a repeat was not active.

SMILES	MITF inh	GPR151 ag	FBW7 act	TEAD-YAP inh	GPR151 conf act	GPR119 ag
CC(=O)C1=C(O)C(=O)N(Cc2cccnc2)C1c1ccc(O)cc1 (stereo not drawn)	0	5.4	0	0	0	0
CN(C)N1C(N)=C(C#N)C(c2ccc3ccccc3c2)C2=C1CCCC2=O (stereo not drawn)	0	5.9	0	0	0	0
CCOc1ccc(C(=O)C2CCN(CC(=O)Nc3ccc([N+](=O)[O-])cc3C)CC2)cc1	0	0	0	0	-	-
COc1ccccc1CNS(=O)(=O)c1ccc(F)c(C(=O)Nc2ccc(F)cc2)c1	0	5.4	0	0	0	0
CN(C)c1ccc(/C=N/NC(=O)c2cc(O)cc(O)c2)cc1	0	0	0	0	-	-
NC1=NC(=O)C(CC(=O)Nc2ccc(Cl)cc2Cl)S1 (stereo not drawn)	0	0	0	0	-	-
CN(C)C(=O)CSc1nc2ccccc2n1C(=O)Oc1ccccc1	0	0	0	0	-	-
CC(C)c1ccc(NC(=O)COc2ccc(C(C)C)cc2)cc1	0	0	0	0	-	-
O=C(NCc1ccc(F)cc1)c1cc(-c2ccccc2Cl)nc2ccccc12	0	17	0	0	0	0
Cn1ccc2cc(-c3cc(C(=O)NC4CC4)ccn3)ccc21	0	22	0	0	0	0
CC(=O)c1ccc(Nc2cc3ccccc3c(=O)[nH]2)cc1	0	0	0	0	-	-
COC(=O)CNc1ncnc2scc(-c3ccccc3)c12	0	0	0	0	-	-
CN1CCCc2cc(CN3CCC4(CC3)CC4C(=O)Nc3ccc4c(c3)OCO4)ccc21 (stereo not drawn)	0	4.9	0	0	0	0
O=C(Nc1nc(SCc2ccc(F)cc2)ns1)c1cc(F)c(F)cc1Cl	0	8.4	0	0	0	0
CC(=O)c1sc(=S)n(-c2ccc(N(C)C)cc2)c1C	0	0	0	0	-	-
CCc1cccc(NC(=O)c2sccc2S(=O)(=O)N(C)c2ccc(C)cc2)c1	0	6.0	0	0	0	0
CN(CC(=O)N1CCC(Cc2ccccc2)CC1)S(=O)(=O)c1ccc2ccccc2c1	0	5.7	0	0	0	0
O=C(COC(=O)c1cc(S(=O)(=O)N2CCOCC2)ccc1F)Nc1cccc(F)c1	0	6.5	0	0	0	0
C/C=C/c1ccc(OCCCNC)c(OC)c1	0	6.1	0	0	0	0
O=C(O)CCCC(=O)N1CCC(N2C(=O)Cc3ccccc32)CC1	0	9.2	0	0	0	0
CC(=O)Nc1ccccc1NC(=O)C(C)Oc1cccc(C)c1 (stereo not drawn)	0	26.6	0	0	0	0
CC(C)(C)NS(=O)(=O)c1ccc(NC(=O)COc2ccc(Br)cc2)cc1	0	16	0	0	0	0
O=C1CC(c2cccc3ccccc23)C2=C(CCCC2=O)N1 (stereo not drawn)	0	0	0	0	-	-
Cc1cccc(NC(=O)C2C3C=CC4(O3)C2C(=O)N(CC2COc3ccccc3O2)C4C(=O)NC2CCCC(C)C2C)c1 (stereo not drawn)	0	0	0	0	-	-
COc1ccc(C(=O)Nn2c(C3CC3)nc3cc(OC)c(OC)cc3c2=O)c(OC)c1	0	5.9	0	0	0	0
SMILES	MITF inh	GPR151 ag	FBW7 act	TEAD-YAP inh	GPR151 conf act	GPR119 ag
Cc1ccccc1-c1nc2ccccc2[nH]1	0	0	0	0	-	-
Clc1cccc(-c2cnn3c(NCc4cccs4)ccnc23)c1	0	0	0	0	-	-
COCCNCCCOc1ccc(C)cc1[N+](=O)[O-]	0	7.3	0	0	0	0
COc1ccc2[nH]c(C)c(Br)c(=O)c2c1	0	6.4	0	0	0	0
CCOc1cccc(CN2CCC(C(=O)NCc3ccccn3)CC2)c1O	54	8.7	0	0	0	0
O=C(C[n+]1cccc(Br)c1)c1cccs1	0	7.8	0	0	0	0
O=C(O)/C=C\C(=O)Nc1ccc(Cl)c(Cl)c1	0	0	0	0	-	-
COc1ccc(S(=O)(=O)NCc2ccncc2)cc1OC	0	5.4	0	0	0	0
COC(=O)/C=C1\S/C(=N\N=C\c2ccc(Cl)cc2)NC1=O	0	0	0	0	-	-
COC(=O)c1ccccc1C(=O)c1cccc2ccccc12	0	10	0	0	0	0
O=C(Cc1ccccc1)N/N=C/c1ccccn1	0	0	0	0	-	-
CCOc1ccc(N(CC(=O)Nc2cccc(Cl)c2Cl)S(C)(=O)=O)cc1	0	0	0	0	-	-
CCOCCCNC(=S)N1CCC(NC(=O)c2ccc(C)cc2)CC1	0	0	0	0	-	-
Cc1cc(C)nc(SCC(=O)N/N=C\c2ccc(O)cc2)n1	0	0	0	0	-	-
O=P(O)(O)O[C@@H]1[C@H](OP(=O)(O)O)[C@@H](OP(=O)(O)O)[C@H](O)[C@@H](O)[C@@H]1OP(=O)(O)O	0	0	-	-	-	-
COc1cc2nc(N3CCN(c4ccccn4)CC3)nc(Nc3ccc4c(c3)OCO4)c2cc1OC	0	0	0	0	-	-
Cc1c(C(=O)N2CCN(Cc3ccccc3)CC2)sc2ncn(Cc3ccccc3Cl)c(=O)c12	0	0	0	0	-	-
C=CCOC(=O)C1=C(C)NC(C)=C(C(=O)OCC=C)C1c1cccc(Oc2ccccc2)c1	0	7.1	0	0	0	0
COc1ccc(CN2CCc3nnc(CCNC(=O)COc4ccccc4)n3CC2)cc1C	0	0	0	0	-	-
CCN(CC)C(=O)c1cccc([N+](=O)[O-])c1	0	0	0	0	-	-
CC(=O)c1ccc(OCC(=O)NCC2CCC3(CCN(C(=O)CC(C)C)CC3)O2)cc1 (stereo not drawn)	0	0	0	0	-	-
CCOC(=O)c1[nH]c2cc(OC)c(OC)cc2c1N1C(=O)CCC1=O	0	0	0	0	-	-
COCCNC(=O)c1ccc(/C=C2\Oc3ccccc3N(C)C2=O)cc1	0	11	0	0	0	0
CCc1nn(C(CC)C(=O)NC2CCCC2)c(=O)c2cc3oc(C)cc3n12 (stereo not drawn)	0	13	0	0	0	0
COc1ccc(N2CC(NC(=O)NC(c3ccccc3)c3ccccc3)CC2=O)cc1 (stereo not drawn)	0	6.1	0	0	0	0
CCCNc1nc(N2CCN(c3ccccn3)CC2)nc2c1ncn2-c1ccsc1	0	0	0	0	-	-
NC1(C(Cl)(Cl)Cl)Oc2ccc(Cl)cc2O1 (stereo not drawn)	0	9.9	0	0	0	0
